In PubChem BioAssay (Tox21):
Results filed as inconclusive are left out. Values without a mark were called inactive. The call rests on the fitted dose curve; in most records, active means well fitted cell-killing curve with a large enough effect in the repeat runs; inconclusive means weak or mixed curves, or effect the other way; inactive means flat fitted curve, though single readings scatter.
On the % scale 0 is the no-effect control and ±100 the full control effect.

Assay: qHTS assay to identify small molecule antagonists of the retinoid acid receptor (RAR) signaling pathway - cell viability counter screen (AID 1159551); further: nearly all actives have a fitted effect of over 35% in size
Conditions: C3RL4 cells viability, ATP luminescence (CellTiter-Glo), 6 h; series mostly up to 92.4 µM; activity change, negative = cytotoxicity: at the top concentration
Source text: U.S. Tox21 Program National Center for Advancing Translational Sciences [NCATS] NIH Chemical Genomics Center [NCGC] U.S. Environmental Protection Agency [EPA] National Institutes of Environmental Health Sciences [NIEHS] National Toxicology Program [NTP] U.S. Food and Drug Administration [FDA] Tox21 Assay Overview: All-trans Retinoic acid (atRA) is the potent natural metabolite of retinol and plays an important role in normal embryonic development and maintenance of cellular phenotype in adult animals. atRA is the activating ligand for the retinoic acid receptors (RARs) which form heterodimers with retinoid X receptors (RXRs) on the retinoic acid response element (RARE). Through activation of the RAR/RXRs nuclear receptors, atRA regulates the transcription of a large number of protein-coding genes and regulatory RNAs. Intracellular levels of atRA are controlled by the retinol signaling pathway (RSP) that regulates the biosynthesis and catabolism of atRA to maintain physiological levels. Chemicals that interfere with the RSP can cause abnormal intracellular levels of atRA and therefore are potential developmental toxicants. To assess compounds for the potential adverse effect on embryonic development through interfering with retinol signaling, a cell-based RARE luciferase reporter gene assay was used. C3RL4 cell line (OARSA/CFSAN/FDA, Laurel, MD) was used to screen Tox21 10K compound library for identifying inhibitors of the RSP. Also cytotoxicity was assessed by determining the viability of cells based on the quantitation of ATP.
Tox21 Assay Protocol Summary: C3RL4 cells were seeded at 1,000/well in 4 uL of assay medium into white solid 1,536-well tissue culture plates (Greiner Bio-One North America Inc. Monroe, NC) using a Multidrop Combi (Thermo Scientific, Waltham, MA) dispenser. After incubation at 37 C and 5% CO2 for an overnight, 23 nL of compounds dissolved in DMSO, positive control or DMSO only were transferred by a Pintool station (Kalypsys, San Diego, CA). One ul of 1 uM (final concentration) of Retinol was added right after the compound addition by using a Flying Reagent Dispenser (FRD) (Aurora Discovery, San Diego, CA). After 6 hr incubation at 37 C and 5% CO2, 5 uL of CellTiter-Glo reagent (Promega Corporation, Madison, WI) was added to each assay plate using an FRD. Luminescence was quantified on a ViewLux plate reader (PerkinElmer, Waltham, MA) after 30 min incubation at room temperature.
In the case of `Cc1ccc2ccc(Cl)cc2n1`, the “activity change, negative = cytotoxicity” value is reported as -2.87% [at 42.5 µM].
With `CCc1ccc(C=O)cc1` the “activity change, negative = cytotoxicity” value was -0.857%.
In the case of `O=C(NCCc1c[nH]c2ccccc12)c1cccnc1`, the “activity change, negative = cytotoxicity” value is reported as 1.29% [at 42.5 µM].
For `CC(=O)c1ccc2c(c1)Cc1ccccc1-2`, the “activity change, negative = cytotoxicity” value was -3.4%.
With `COc1cc(C(=S)N2CCOCC2)cc(OC)c1OC` the “activity change, negative = cytotoxicity” value was 4.17% [at 42.5 µM].
In the case of `OCCN(CCO)c1cccc(Cl)c1`, the “activity change, negative = cytotoxicity” value is reported as 0.344%.
In the case of `CC(C)(C)OC(=O)c1ccc(O)cc1`, the “activity change, negative = cytotoxicity” value is reported as 0.329%.
In the case of `CC(=O)Nc1ccc(S(=O)(=O)Nc2ccc([N+](=O)[O-])cc2)cc1`, the “activity change, negative = cytotoxicity” value is reported as 1.5% [at 42.5 µM].
For `C=CCCCCCCCCCCCC`, the “activity change, negative = cytotoxicity” value was 0.266%.
In the case of `O=C(CCNNC(=O)c1ccncc1)NCc1ccccc1`, the “activity change, negative = cytotoxicity” value is reported as 0.469% [at 42.5 µM].
For `COCCOC(=O)C1=C(C)NC(C)=C(C(=O)OC(C)C)C1c1cccc([N+](=O)[O-])c1` (stereo not given), the “activity change, negative = cytotoxicity” value was 0.84% [at 42.5 µM].
With `CC1(C)S[C@@H]2[C@H](N=CN3CCCCCC3)C(=O)N2[C@H]1C(=O)O` the “activity change, negative = cytotoxicity” value was 2.29% [at 42.5 µM].
In the case of `CC(=O)c1sc(C)nc1C`, the “activity change, negative = cytotoxicity” value is reported as 6.51%.
In the case of `CCCCCCCCOS(=O)(=O)O`, the “activity change, negative = cytotoxicity” value is reported as -0.164%.
For `C=C1CC/C=C(\C)CC[C@@H]2[C@@H]1CC2(C)C`, the “activity change, negative = cytotoxicity” value was 4.14%.
For `NS(=O)(=O)c1ccc(NC(=O)CCC(=O)O)cc1`, the “activity change, negative = cytotoxicity” value was 2.53% [at 42.5 µM].
With `COc1ccc(-c2cc(=O)c3c(O)cc(O[C@@H]4O[C@H](CO[C@@H]5O[C@@H](C)[C@H](O)[C@@H](O)[C@H]5O)[C@@H](O)[C@H](O)[C@H]4O)cc3o2)cc1O` the “activity change, negative = cytotoxicity” value was 4.4% [at 42.5 µM].
With `CCCCNC1CC(C)(C)NC(C)(C)C1` the “activity change, negative = cytotoxicity” value was -0.512%.
With `C=Cc1ccccn1` the “activity change, negative = cytotoxicity” value was -1.76%.
With `CCN(CC)CC(=O)Nc1c(C)cccc1C` the “activity change, negative = cytotoxicity” value was -0.0251% [at 42.5 µM].
With `COCCOCCOCCOCCOCCO` the “activity change, negative = cytotoxicity” value was 0.597%.
With `O=C(O)CCSSCCC(=O)O` the “activity change, negative = cytotoxicity” value was -2.36%.
For `CC(=O)NCCCCCC(=O)O`, the “activity change, negative = cytotoxicity” value was -0.693% [at 42.5 µM].
With `O=C(OCC(O)CO)c1ccccc1Nc1ccnc2c(C(F)(F)F)cccc12` (stereo not given) the “activity change, negative = cytotoxicity” value was -0.0242% [at 42.5 µM].
For `O=P(O)(O)OP(=O)(O)O`, the “activity change, negative = cytotoxicity” value was -1.69%.
With `COc1nccnc1NS(=O)(=O)c1ccc(N)cc1` the “activity change, negative = cytotoxicity” value was 2.19% [at 42.5 µM].
With `COc1ccc(OC)c(Cl)c1` the “activity change, negative = cytotoxicity” value was 1.5%.
In the case of `Cc1ccsc1/C=C/C1=NCCCN1C`, the “activity change, negative = cytotoxicity” value is reported as -5.04% [at 42.5 µM].
For `NNc1nnc(NN)c2ccccc12`, the “activity change, negative = cytotoxicity” value was 5.64% [at 42.5 µM].
For `N[C@@H](CCC(=O)Nc1ccc([N+](=O)[O-])cc1)C(=O)O`, the “activity change, negative = cytotoxicity” value was 3.39%.
In the case of `FC(F)(F)c1ccccc1-n1ccnc1`, the “activity change, negative = cytotoxicity” value is reported as -0.899% [at 42.5 µM].
For `COc1ccc2c(c1OC)C(=O)O[C@@H]2[C@H]1c2c(cc3c(c2OC)OCO3)CCN1C`, the “activity change, negative = cytotoxicity” value was -0.324% [at 42.5 µM].
For `CC(C)(C)c1nnc(NS(=O)(=O)c2ccc(N)cc2)s1`, the “activity change, negative = cytotoxicity” value was 2.66% [at 42.5 µM].
With `CC(=O)/C=C/C1C(C)=CCC(C)C1(C)C` (stereo not given) the “activity change, negative = cytotoxicity” value was 1.62%.
For `Cc1c(I)c(=O)n(-c2ccccc2)n1C`, the “activity change, negative = cytotoxicity” value was 3.11% [at 42.5 µM].
In the case of `CCC(C)(CCC(C)C)C(=O)O` (stereo not given), the “activity change, negative = cytotoxicity” value is reported as 3.08%.
In the case of `COc1cc(N)ccc1C`, the “activity change, negative = cytotoxicity” value is reported as 3.1%.
For `CC(C)(C)c1cc(CCC(=O)NN)cc(C(C)(C)C)c1O`, the “activity change, negative = cytotoxicity” value was -3.02%.
For `CCN1CCc2nc(N)oc2CC1`, the “activity change, negative = cytotoxicity” value was -1.15% [at 42.5 µM].
For `CCCC/C=C\CCCCCCCCCC=O`, the “activity change, negative = cytotoxicity” value was 2.73%.
